Cruzain Triton: cruzain (T. cruzi) inhibition with detergent; P25779; purified cruzain, Z-FR-AMC fluorescence, 0.01% Triton; Potency, µM, inactives show max response, negative = inhibition, actives largely listed as inhibitors; actives 0.43% (n = 200,000);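 note: plate controls were neutral wells for no effect and buffer without enzyme for full effect; nearly all actives have a fitted effect of over 40% in size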
Target sequence (P25779 123-467 limits assumed): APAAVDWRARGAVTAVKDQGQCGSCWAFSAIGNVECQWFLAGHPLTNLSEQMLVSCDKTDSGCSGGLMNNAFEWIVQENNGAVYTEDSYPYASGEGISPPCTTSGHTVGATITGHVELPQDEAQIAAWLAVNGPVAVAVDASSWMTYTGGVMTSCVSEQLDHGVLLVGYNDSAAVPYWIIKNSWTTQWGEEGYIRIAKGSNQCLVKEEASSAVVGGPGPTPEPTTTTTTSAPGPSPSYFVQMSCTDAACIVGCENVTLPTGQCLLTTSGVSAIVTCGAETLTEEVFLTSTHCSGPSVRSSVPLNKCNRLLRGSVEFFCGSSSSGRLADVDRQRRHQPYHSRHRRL
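Cysteine protease activity tested under reducing, mildly acidic conditions (100 mM sodium acetate pH 5.5, 5 mM DTT) plus 0.01% Triton X-100. Cruzain 1.5 nM; substrate Z-FR-AMC 2 uM; 15 min compound preincubation at room temperature.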
Cruzain inh noDet: blocks cruzain activity in detergent-free assay. Potency, µM, inactives show max response, negative = inhibition, most hits filed as inhibitors. AID 1476. purified cruzain, Z-FR-AMC fluorescence, no detergent. actives 2.3% (n = 200,000);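 note: plate controls were enzyme without inhibitor for no effect and buffer without enzyme for full effect; nearly all actives have a fitted effect of over 40% in size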
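Purified cruzain at 1.5 nM, pre-incubated 15 min with compound at room temperature in 100 mM sodium acetate pH 5.5, 5 mM DTT, 0.00005% Triton X-100. Reaction started with 2 uM Z-FR-AMC; AMC fluorescence increase over 60 s gives rate.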
The depositor's hits bear a star; ? = inconclusive; ! = not confirmed by another sample. Shown are actives, neighbours in structure and some others; about 2.6% of the full set was active somewhere. Calls come from the whole dose curve; as a rule, active = well fitted curve in the direction sought with a large enough effect; inconclusive = small, poorly fitted or top-dose-only effect, or another doubt; inactive = no such curve, though single readings can be large; an effect the other way counts as inactive or inconclusive. Potency is the fitted concentration of half-maximal effect.

SMILES	Cruzain Triton	Cruzain inh noDet
N#Cc1cc2ccccc2nc1SCC(=O)Nc1ccc(S(=O)(=O)N2CCCC2)cc1	-4.5%	?
Cc1ccc2c(C(=O)CSc3ccccc3)c(C)[nH]c2c1	2.2%	12.6µM*
Cc1nc(S/C(=C/c2ccc(-c3cccc(Cl)c3)o2)C(=O)O)n[nH]1	3.5%	25.1µM*
Cc1cc(NC(=O)CSc2nc3c([nH]c4ccccc43)c(=O)n2-c2ccccc2F)no1	-4.5%	-17.9%
COc1cc2c(cc1NC(=O)c1cccc([N+](=O)[O-])c1)oc1ccccc12	-1.3%	15.8µM*
CCCCCCc1cc2cc(S(=O)(=O)c3ccc(F)cc3)c(=O)oc2cc1O	-6.5%	25.1µM*
Cc1ccccc1NC(=O)Cn1nnc(C(=O)NCc2ccco2)c1N	-0.3%	3.7%
O=C(COC(=O)/C=C/c1ccc(Cl)cc1Cl)Nc1cc(C(F)(F)F)ccc1N1CCOCC1	-2.7%	12.6µM*
COc1cc(OC)cc(-c2nc3ccccc3c(=O)n2OC(=O)c2ccccc2C)c1	-4.6%	-4.2%
N#Cc1c(N)nc(SCC(=O)C23CC4CC(CC(C4)C2)C3)c(C#N)c1-c1ccc(Cl)cc1	2.8%	3.98µM*
Cc1ccc(N2C(=O)CSC23C(=O)N(Cc2ccccc2F)c2ccccc23)cc1F (stereo not drawn)	-8.9%	-5.8%
CN(C)c1ccc(CNC(=O)CN2C(=O)CCn3nc(-c4cn(C)c5ccccc45)cc32)cc1	-4.0%	?
Cc1ccc(S(=O)(=O)c2nc(-c3ccccc3F)oc2NCc2ccccc2)cc1	-2.2%	0.3%
CCOc1ccc(NC(=S)/C(=C(\[O-])c2ccc(C)c([N+](=O)[O-])c2)[n+]2ccccc2)cc1	-5.9%	25.1µM*
O=C(On1c(-c2ccccc2)nc2ccccc2c1=O)c1ccco1	28.2µM*	?
COC(=O)c1sccc1NC(=S)N1CCCCC1	-1.2%	-1.9%
Cc1nn(C(C)C(=O)NCc2ccc(OC(C)C)cc2)c(=O)c2c1sc1ccccc12 (stereo not drawn)	?	27.6%
N#Cc1nc(-c2cccc3ccccc23)oc1N1CCCCC1	-3.4%	?
Cc1cccc(-n2c(=O)c3c(c4cc(C)ccc4n3C)n(CC(=O)Nc3ccccc3C(F)(F)F)c2=O)c1	0.4%	-6.8%
Nc1ccc(N=Nc2ccc(-c3ccc(O)cc3)cc2)c2ccc(S(=O)(=O)O)cc12	-14.2%	9.8%
CCC(C)NC(=O)c1[nH]c2cc(OC)ccc2c1Sc1ccc(C)cc1 (stereo not drawn)	-6.5%	?
Cc1cccc(NC(=O)CSc2nc3c(oc4ccccc43)c(=O)n2Cc2ccco2)c1	0.0%	1.2%
CC(/C=C1\SC(=S)N(NC(=O)c2ccccc2C)C1=O)=C\c1ccccc1	-5.7%	?
O=C(Cn1c(=O)c2ccccc2n(CC(=O)Nc2ccc(Cl)cc2)c1=O)NCCc1ccccc1	-0.2%	12.6µM*
CC(C)C(NC(=O)c1ccccc1Cl)C(=O)OCc1nc2scc(-c3ccccc3Cl)c2c(=O)[nH]1 (stereo not drawn)	-11.8%	25.1µM*
SMILES	Cruzain Triton	Cruzain inh noDet
O=C(CCCn1c(=O)c2sccc2n(Cc2cccc(Cl)c2)c1=O)NCc1ccc2c(c1)OCO2	-4.4%	0.2%
N#Cc1c(Oc2ccc3ccccc3c2)sc(C(=O)c2ccccc2)c1N	4.1%	25.1µM*
COCCn1c(=O)c(CCc2ccccc2)nc2cnc(Oc3cccc(Cl)c3)nc21	-2.5%	7.4%
Cc1ccc(S(=O)(=O)N(CC(=O)Nc2cccc([N+](=O)[O-])c2)C2CCCCC2)cc1	-4.9%	3.6%
CC(C)n1cc(/C=C2/SC(=O)N(CC(=O)Nc3ccc4c(c3)OCO4)C2=O)c2ccccc21	2.4%	10µM*
Cc1cc(C)nc(NC(=NCCc2c[nH]c3ccccc23)NC(=O)Nc2ccc(Cl)cc2)n1	-0.8%	25.1µM*
CC1=C(C(=O)Nc2ccccc2)C(c2ccco2)C(C#N)=C(SCC(=O)Nc2cccc(C)c2C)N1 (stereo not drawn)	-7.8%	?
O=S(=O)(Nc1ccc(N2CCOCC2)cc1)c1ccc2ccccc2c1	-7.2%	-2.0%
Cc1ccc(Cl)cc1NC(=O)Cn1nnc2sc3c(c2c1=O)CCC(C(C)(C)C)C3 (stereo not drawn)	-3.8%	25.1µM*
COc1ccc(OC)c(CNC(=O)C2CCN(S(=O)(=O)c3ccc4[nH]c(=O)oc4c3)CC2)c1	-1.7%	-5.7%
Cn1ncc2c(Nc3cc(C(F)(F)F)ccc3Cl)ncnc21	-0.1%	12.8%
CCOc1ccccc1C(=O)Nc1ccc(S(=O)(=O)Nc2ncccn2)cc1	-5.0%	10.1%
CCCCNC(=O)CC1Nc2ccccc2NC1=O (stereo not drawn)	-3.3%	5.1%
Cc1ccc(NC(=O)c2ccc(OC(=O)c3ccco3)cc2)cc1	-1.5%	-11.0%
CCCCCC(=O)Nc1nc(C)c(-c2csc(Nc3ccc(Cl)cc3)n2)s1	-5.8%	12.6µM*
Cn1c(=O)c2sccc2n2c(CCC(=O)N3CCN(c4ccc(F)cc4)CC3)nnc12	-2.0%	1.9%
COc1ccc(NC(=O)c2csc3c2CCCC3)cc1	-3.4%	-6.1%
CCCCCCc1cc2cc(-c3nnc(-c4ccccc4O)o3)c(=O)oc2cc1O	-2.3%	-9.5%
O=C(CC1S/C(=N/N=C/c2c[nH]c3ccccc23)NC1=O)Nc1ccccc1 (stereo not drawn)	-6.2%	?
COc1cc2c(cc1NC(=S)Nc1cccc(C)c1)oc1ccccc12	-2.7%	31.6µM*
Cc1cc(-c2ccc(N=Nc3ccc4c(S(=O)(=O)O)cc(S(=O)(=O)O)c(N)c4c3O)c(C)c2)ccc1N=Nc1ccc2c(S(=O)(=O)O)cc(S(=O)(=O)O)c(N)c2c1O	28.2µM*	?
COc1cccc(-c2cc(C(F)(F)F)n3nc(C(=O)N4CCC5(CC4)OCCO5)cc3n2)c1	-4.6%	?
Cc1c(C)n(Cc2ccccc2)c2ccc(C(=O)N3CCN(c4ccccc4)CC3)cc12	-1.7%	?
COc1ccccc1N1CCN(c2ncnc3c2c(-c2ccccc2)cn3-c2cccc(C)c2)CC1	0.5%	4.0%
COc1ccc(-n2ccnc(NCc3cccs3)c2=O)cc1OC	-0.2%	0.3%
SMILES	Cruzain Triton	Cruzain inh noDet
CC(=O)c1ccc(N2CCN(c3nc4c(S(=O)(=O)c5ccc(C)c(C)c5)nnn4c4ccc(Cl)cc34)CC2)cc1	-0.4%	1.0%
COC(=O)CSc1nc(N)c2c3c(sc2n1)C(c1ccccc1)SC(c1ccccc1)C3 (stereo not drawn)	?	12.6µM*
COc1ccc(N2Cc3cccc(C(=O)Nc4ccc(F)cc4)c3C2=O)cc1	-9.3%	-1.7%
CCN(c1ccccc1)S(=O)(=O)c1ccc(NC(=O)c2cc(=O)c3cc(C)cc(C)c3o2)cc1	-0.8%	-3.6%
CC1=C(c2ccc(C)cc2)S(=O)(=O)NC1=NCc1ccccc1Cl	-8.0%	-16.7%
COc1ccc(C(=O)N2CCN(C(=O)COc3ccccc3)CC2)cc1OC	-2.4%	0.5%
O=C1C(SCCO)=C(SCCO)C(=O)c2ccccc21	?	25.1µM*!
CCCCCC/C(C=O)=C\c1ccccc1	-8.5%	-4.2%
CN(Cc1cc(Br)cc(Br)c1N)C1CCCCC1	-2.9%	-1.9%
COc1ccc(Cl)cc1N=C1NC(=O)CC(C(=O)Nc2ccccc2C(F)(F)F)S1 (stereo not drawn)	-5.1%	?
Cc1ccc(CNc2ncnc3c2cnn3-c2ccccc2)cc1	5.4%	25.1µM*
CCN(CC)CCNc1ncnc2c1[nH]c1ccc(OC)cc12	4.2%	?
CCCCOc1nnc(-c2ccc(OCC)cc2)c2ccccc12	-1.0%	-8.6%

High-throughput results as filed in PubChem.
